Compounds without any hit were thinned out: in the full panel of roughly 79,000, 15% have a hit. Active and inactive are the calls of the source. Cut-off read from the data, not from the text of the source: active = growth inhibition above about 70%; inactive = the rest.

The first test in a line: NCI Yeast Anticancer Drug Screen. Data for the rad52 strain (AID 147).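 Note: 0% = growth of vehicle-treated control cultures.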 Conditions: S. cerevisiae rad52 mutant growth inhibition; at 1.2 µM; hits give high values. A digest of the protocol:
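DNA repair-defective yeast; compound exposure; growth scored against vehicle controls.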
For the compound `CN(C)CC(CN(C)C)C(=O)/C=C/c1ccc(Cl)cc1Cl`, the growth inhibition is 0% (inactive).
Still for that read-out and setting: next, `c1ccc2c(c1)ccn2CCc1c[nH]c2ccccc12`: -35% (inactive); `Cc1ccccc1NC(=O)c1c(C)oc2c1C(=O)c1ccccc1C2=O`: -7% (inactive); `CC(C)OC(=O)NNc1c(Cl)cc(Cl)cc1Cl`: -2% (inactive).
The same measure, in the same setting: under `COc1ccc2nc3cccc([N+](=O)[O-])c3c(NCCNCCO)c2c1` stands 69% (inactive).
Take `COc1ccc2c(c1)CCCC(Br)C2=O` (configuration not stated): the growth inhibition was 12% (inactive).
On the same count and under the same terms, under `CCC(OC(C)=O)C1CC(C(C)C)CCC1C` (configuration not stated) stands 1% (inactive); under `O=S(=O)(c1cccc(C(F)(F)F)c1)N1c2ccccc2-n2cccc2C1c1cccnc1` (configuration not stated), -23% (inactive).
On the same count and under the same terms, under `c1ccc(-c2cc(C3CO3)c3ccccc3n2)cc1` (configuration not stated) stands -1% (inactive); under `COc1ccc(/C=C2\SC(=S)N(/C=C3\C(=O)N(c4ccccc4)N=C3C)C2=O)cc1OC`, 3% (inactive); under `CC1=CC(=C(c2ccc(N)c(C)c2)c2ccc(N)c(C)c2)C=CC1=N`, 24% (inactive).
Turning to `CC1C(c2ccccc2)SC(=N)N1C` (configuration not stated), the growth inhibition is -1% (inactive).
As for `CC(/C=C/c1ccc([N+](=O)[O-])o1)=N/N1CC(CN2CCOCC2)OC1=O` (configuration not stated), the growth inhibition was -5% (inactive).
The same measure, in the same setting: next, `C=CC(C)(C)N1C(=O)C(C(C)=O)=C(O)C1Cc1c[nH]c2ccccc12` (configuration not stated): -1% (inactive); `O=C1c2cccc3cccc(c23)C(=O)N1CCNCCN1C(=O)c2cccc3cccc(c23)C1=O`: 1% (inactive); `Cc1ccc([N+](=O)[O-])c2c(NCCC[N+](C)(C)[O-])c3ccccc3nc12`: -8% (inactive).
Still for that read-out and setting: under `COC(=O)C(Cc1c[nH]c2ccccc12)N1CN(C)c2ccccc2C1=O` (configuration not stated) stands 7% (inactive).
For the compound `O=C(/N=N/C(=O)Oc1ccccc1)Oc1ccccc1`, the growth inhibition was -49% (inactive).
Regarding `COc1cc([C@@H]2c3cc4c(cc3[C@@H](NC(=O)NO)[C@H]3COC(=O)[C@H]23)OCO4)cc(OC)c1O`, the growth inhibition was -2% (inactive).
The same measure, in the same setting: next, `CC1(C)CC(=O)C(/C=N/c2nc(-c3ccc(Br)cc3)cs2)=C(O)C1`: 11% (inactive).
On to `CCOC(=O)/C(=C/c1cccc(Cl)c1)N(CC)CC`, for which the growth inhibition is 10% (inactive).
Consider `CC(C)OC(=O)NNc1cccc(Cl)c1`, for which the growth inhibition is 1% (inactive).
Same read-out and setting: next, `CCC(=O)C1=C(O)c2cc(OC)ccc2CC1C(=O)OC` (configuration not stated): -1% (inactive).
On the same count and under the same terms, next, `O=S(=O)(NC1CCCC(c2ccccc2)C1)c1ccccc1` (configuration not stated): 1% (inactive); `COc1ccc2nc3cccc([N+](=O)[O-])c3c(NCCCCCC(=O)O)c2c1`: 87% (active); `CCO/C=C1\SC(=S)N(c2ccc(OCC)cc2)C1=O`: 3% (inactive).
Still for that read-out and setting: under `COc1cc(OC)c(CSCC(NC(=O)OCC2c3ccccc3-c3ccccc32)C(=O)O)c(OC)c1` (configuration not stated) stands 0% (inactive).
`COC(=O)c1ccccc1N=NNc1cccc(SC)c1`: the growth inhibition was 11% (inactive).
`CC1=NN(C(=O)c2ccccc2O)C(=O)/C1=C/c1ccco1`: the growth inhibition is 1% (inactive).
Same read-out and setting: next, `COc1ccccc1NC(=O)c1ccc(Cl)cc1`: 0% (inactive); `CC(C)=CCC/C(C)=C/CN1C(=O)C=CC1=O`: 9% (inactive); `O=C1CSC(c2ccccc2)N1c1ccc(-c2ccc(-n3c(-c4ccccc4)nc4ccccc4c3=O)cc2)cc1` (configuration not stated): 0% (inactive).
The same measure, in the same setting: under `N#CC1OB(O)c2ccccc21` (configuration not stated) stands -9% (inactive); under `O=C(NCCNCCNC(=O)c1cc(-c2ccccc2)nc2ccccc12)c1cc(-c2ccccc2)nc2ccccc12`, -3% (inactive); under `Brc1ccc(B2Nc3ccccc3N2)cc1`, 3% (inactive).
With `CCOP(=O)(OCC)/C(C#N)=C/c1cccc(Oc2ccccc2)c1`, the growth inhibition was -17% (inactive).

Still in this test, the particulars now being: S. cerevisiae rad52 mutant growth inhibition; at 3.7 µM; hits give high values.
For `CN(C)CC(CN(C)C)C(=O)/C=C/c1ccc(Cl)cc1Cl`, the growth inhibition was -1% (inactive).
With `c1ccc2c(c1)ccn2CCc1c[nH]c2ccccc12`, the growth inhibition was -37% (inactive).
Still for that read-out and setting: next, `Cc1ccccc1NC(=O)c1c(C)oc2c1C(=O)c1ccccc1C2=O`: -6% (inactive); `CC(C)OC(=O)NNc1c(Cl)cc(Cl)cc1Cl`: -2% (inactive).
On to `COc1ccc2nc3cccc([N+](=O)[O-])c3c(NCCNCCO)c2c1`, for which the growth inhibition is 90% (active).
Same read-out and setting: under `COc1ccc2c(c1)CCCC(Br)C2=O` (configuration not stated) stands 17% (inactive).
On the same count and under the same terms, under `CCC(OC(C)=O)C1CC(C(C)C)CCC1C` (configuration not stated) stands 2% (inactive).
The same measure, in the same setting: next, `O=S(=O)(c1cccc(C(F)(F)F)c1)N1c2ccccc2-n2cccc2C1c1cccnc1` (configuration not stated): 7% (inactive); `c1ccc(-c2cc(C3CO3)c3ccccc3n2)cc1` (configuration not stated): 5% (inactive); `COc1ccc(/C=C2\SC(=S)N(/C=C3\C(=O)N(c4ccccc4)N=C3C)C2=O)cc1OC`: 8% (inactive).
`CC1=CC(=C(c2ccc(N)c(C)c2)c2ccc(N)c(C)c2)C=CC1=N`: the growth inhibition was 41% (inactive).
With `CC1C(c2ccccc2)SC(=N)N1C` (configuration not stated), the growth inhibition is -3% (inactive).
On the same count and under the same terms, under `CC(/C=C/c1ccc([N+](=O)[O-])o1)=N/N1CC(CN2CCOCC2)OC1=O` (configuration not stated) stands 5% (inactive); under `C=CC(C)(C)N1C(=O)C(C(C)=O)=C(O)C1Cc1c[nH]c2ccccc12` (configuration not stated), -4% (inactive).
With `O=C1c2cccc3cccc(c23)C(=O)N1CCNCCN1C(=O)c2cccc3cccc(c23)C1=O`, the growth inhibition was 3% (inactive).
As for `Cc1ccc([N+](=O)[O-])c2c(NCCC[N+](C)(C)[O-])c3ccccc3nc12`, the growth inhibition was -4% (inactive).
Still for that read-out and setting: under `COC(=O)C(Cc1c[nH]c2ccccc12)N1CN(C)c2ccccc2C1=O` (configuration not stated) stands 2% (inactive).
Same read-out and setting: next, `O=C(/N=N/C(=O)Oc1ccccc1)Oc1ccccc1`: -54% (inactive); `COc1cc([C@@H]2c3cc4c(cc3[C@@H](NC(=O)NO)[C@H]3COC(=O)[C@H]23)OCO4)cc(OC)c1O`: 2% (inactive).
With `CC1(C)CC(=O)C(/C=N/c2nc(-c3ccc(Br)cc3)cs2)=C(O)C1`, the growth inhibition was 20% (inactive).
Still for that read-out and setting: next, `CCOC(=O)/C(=C/c1cccc(Cl)c1)N(CC)CC`: 13% (inactive); `CC(C)OC(=O)NNc1cccc(Cl)c1`: 10% (inactive).
Still for that read-out and setting: under `CCC(=O)C1=C(O)c2cc(OC)ccc2CC1C(=O)OC` (configuration not stated) stands 2% (inactive); under `O=S(=O)(NC1CCCC(c2ccccc2)C1)c1ccccc1` (configuration not stated), 3% (inactive).
With `COc1ccc2nc3cccc([N+](=O)[O-])c3c(NCCCCCC(=O)O)c2c1`, the growth inhibition is 96% (active).
Still for that read-out and setting: next, `CCO/C=C1\SC(=S)N(c2ccc(OCC)cc2)C1=O`: -1% (inactive); `COc1cc(OC)c(CSCC(NC(=O)OCC2c3ccccc3-c3ccccc32)C(=O)O)c(OC)c1` (configuration not stated): 5% (inactive); `COC(=O)c1ccccc1N=NNc1cccc(SC)c1`: 13% (inactive).
For the compound `CC1=NN(C(=O)c2ccccc2O)C(=O)/C1=C/c1ccco1`, the growth inhibition is 16% (inactive).
Same read-out and setting: next, `COc1ccccc1NC(=O)c1ccc(Cl)cc1`: 3% (inactive); `CC(C)=CCC/C(C)=C/CN1C(=O)C=CC1=O`: 36% (inactive); `O=C1CSC(c2ccccc2)N1c1ccc(-c2ccc(-n3c(-c4ccccc4)nc4ccccc4c3=O)cc2)cc1` (configuration not stated): 1% (inactive).
Still for that read-out and setting: under `N#CC1OB(O)c2ccccc21` (configuration not stated) stands -6% (inactive); under `O=C(NCCNCCNC(=O)c1cc(-c2ccccc2)nc2ccccc12)c1cc(-c2ccccc2)nc2ccccc12`, -3% (inactive); under `Brc1ccc(B2Nc3ccccc3N2)cc1`, 14% (inactive).
The same measure, in the same setting: under `CCOP(=O)(OCC)/C(C#N)=C/c1cccc(Oc2ccccc2)c1` stands -14% (inactive).

The values above are taken from PubChem BioAssay (NCI).
